Measured values from PubChem BioAssay AID743245 (National Center for Advancing Translational Sciences (NCATS), 2014).
The other results are listed elsewhere or left out. Results filed as inconclusive are left out. A number with no mark means an inactive call. Active and inactive are the calls of the source. Calls follow the shape of the dose curve; as a rule, active = well fitted inhibition curve with a large enough effect; inconclusive = small, poorly fitted or top-dose-only effect; inactive = flat fitted curve, though single readings scatter.

biological target: ATP-dependent Clp protease proteolytic subunit (Bacillus subtilis (strain 168)) (UniProt P80244); assay: qHTS Assay for Activators of ClpP: Hit Validation of Inhibitors; also: nearly all actives have a fitted effect of over 70% in size; details: purified B. subtilis ClpP, FRET-FV substrate cleavage, 20 min; series mostly up to 57.5 µM; activity change, negative = inhibition: at the top concentration
Description: The Clp protease proteolytic subunit (ClpP) is the core unit of the Clp complex belonging to the peptidase family S14 that hydrolyzes protein into small peptides in the presence of ATP and magnesium. It is ubiquitously expressed and is the major protease in bacteria. […] Unlike common antibiotics that simply interfere with the essential enzyme activity, ADEP binding activates the ClpP core in the absence of the regulatory Clp-ATPases leading to uncontrolled proteolysis and eventually cell death. Activators binding to the docking site on ClpP can also block formation of the ClpXP and ClpA/C-P holoenzyme complexes interfering with the normal biological functions of ClpP and thus have the potential to become new anti-microbials. To identify activators of ClpP, a FRET based quenching reversal assay was developed using a purified B. subtilis ClpP and a decapeptide substrate (FRET-FV). The FRET-FV is tagged with a fluorescent molecule amino benzoic acid (donor) at the N-terminus and a nitrotyrosine quencher (acceptor) at the C-terminus. FRET-FV cleaves upon activation of ClpP with ADEP treatement and reverses the quenching effect of the nitrotyrosine causing an increase in fluorescence emission signal at 430nm. This assay was used to screen the Molecular Libraries Small Molecule Repository (MLSMR). NIH Molecular Libraries Probe Production Centers Network [MLPCN] NIH Chemical Genomics Center [NCGC] MLPCN Grant: MH095569 Assay Submitter (PI): Michael Maurizi, National Cancer Institute
Two and a half microL/well of purified enzyme solution (final concentrations 10 microg/mL B. subtilis ClpP in 100 mM Tris/HCl pH8, 100 mM KCl, 0.05% low protease BSA, 2.5% glycerol, 0.01% Tween-20 buffer) was dispensed into 1536-well assay plates (Greiner, black solid, medium-binding plates) with Aurora Discovery BioRAPTR Flying Reagent Dispenser (FRD, Beckton-Dickenson). Compound solution (23 nL) was transferred to the assay plate using Kalypsys pin tool equipped with a 1536-pin tool. One and a half microL/well substrate solution (final concentrations 3 microM FRET-FV substrate in 100 mM Tris/HCl pH8, 100 mM KCl, 0.05% low protease BSA, 2.5% glycerol, 0.01% Tween-20 buffer) was then added for a total of 4 microL final reaction volume. FRET signals at time 0 and after 20 min room temperature incubation were obtained using the PerkinElmer Envision plate reader with 320nm excitation and 430nm emission filters. Delta FRET value (Time 20 - Time 0) was calculated and normalized to the delta FRET value of positive control ADEP (5.8 microM final concentration) and negative control DMSO and no enzyme wells.
% is scaled to controls: 0 for no effect and ±100 for the full control effect; potency is read from the fitted curve at half-maximal effect.

Sequence of ATP-dependent Clp protease proteolytic subunit (Bacillus subtilis (strain 168)) (P80244 whole entry, looked up): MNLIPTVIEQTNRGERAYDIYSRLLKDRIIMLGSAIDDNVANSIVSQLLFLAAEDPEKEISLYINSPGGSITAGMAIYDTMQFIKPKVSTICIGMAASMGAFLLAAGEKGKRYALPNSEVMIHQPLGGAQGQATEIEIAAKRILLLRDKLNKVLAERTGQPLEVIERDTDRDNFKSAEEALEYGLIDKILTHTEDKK

Compound | Potency | activity change, negative = inhibition [%]
CC(C)n1c(-c2cccs2)nc2ccccc21 | 21.7 µM (active) | –
CCCCN(C)c1ccc([N+](=O)[O-])cc1 | – | -1.43
CCOc1ccc(-c2cc(C)n3nc(C(=O)Nc4ccc(C)c(C)c4)cc3n2)cc1 | – | 0.34
COc1ccc(CNC(=O)COC(=O)CCS(=O)(=O)c2ccc(C)cc2)cc1OC | – | -0.566
CCOc1ccc(-c2nnc(-c3ccco3)o2)cc1 | 21.7 µM (active) | –
Cc1cccc(-c2oc3ccc(-c4ccc5c(c4)OCO5)cc3c2C#Cc2cncn2C)c1 | 24.3 µM (active) | –
CN(C(=O)c1cc2c(=O)n3ccccc3nc2s1)C1CCCCC1 | 13.7 µM (active) | –
CCOC(=O)N1CCN(C(=O)c2ccc3nc4cc(Cl)ccc4c(=O)n3c2)CC1 | 27.3 µM (active) | –
CCCCn1c(=O)c2oc3ccccc3c2n(CC(=O)Nc2ccccc2OC)c1=O | – | -3.85
Cc1nc2sc(C)c(C)n2c(=O)c1S(=O)(=O)NCCc1ccc(Cl)cc1 | 24.3 µM (active) | –
O=C(Nc1ccc2oc(-c3ccc4ccccc4c3)nc2c1)c1cccs1 | 10.9 µM (active) | –
COc1ccccc1NC(=O)c1oc2ccccc2c1NC(=O)COc1ccccc1OC | 21.7 µM (active) | –
CCN(CCCNC(=O)c1cc2c(=O)n(CC)c3ccccc3c2s1)Cc1ccccc1 | – | -0.109
COc1ccc(CCNC(=O)c2ccc3c(c2)sc2nc(-c4ccc(C)cc4)cn23)cc1OC | 27.3 µM (active) | –
Fc1cc(F)c2nc(Nc3nc4c(F)cccc4s3)sc2c1 | 4.85 µM (active) | –
COc1ccccc1CNC(=O)c1ccccc1NC(=O)c1nsc2ccccc12 | 24.3 µM (active) | –
Cc1cccc(NC(=O)c2nnn(CC(=O)Nc3ccc(C(C)C)cc3)c2N)c1C | – | -4.1
COc1cc2[nH]c(=O)n(Cc3ccc(C(=O)NCc4ccc(C)cc4)cc3)c(=O)c2cc1OC | – | -21.1
